# Measurements as given in PubChem BioAssay (NCI).
# About 79,000 compounds went through this panel and 15% of them were active in at least one assay; those are over-represented in the sample as a whole. A number with no mark means an inactive call. Calls of active or inactive are those of the source. Rule as the data show it: active = growth inhibition above about 70%; inactive = the rest.
# Experiments:
# [1] = NCI Yeast Anticancer Drug Screen. Data for the rad50 strain (AID 155);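 also: 0% = growth of vehicle-only cultures of the same strain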; conditions: S. cerevisiae rad50 strain growth inhibition; at 50.0 µM; hits give high values
# In short: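 Cells are treated with compound, grown, and their growth is then scored against vehicle-only cultures of the same repair-deficient yeast strain.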
# [2] = NCI Yeast Anticancer Drug Screen. Data for the mec2-1 strain (AID 157); conditions: S. cerevisiae mec2-1 strain, at 50.0 µM, hits give high values
# In short: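 mec2-1 yeast strain, carrying an alteration in DNA damage repair or cell cycle control, was exposed to compounds; growth inhibition was measured relative to vehicle-treated controls.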
# [3] = NCI Yeast Anticancer Drug Screen. Data for the sgs1 mgt1 strain (AID 161);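 also: 0% = growth of cultures given vehicle only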; conditions: S. cerevisiae sgs1 mgt1 strain, at 50.0 µM, hits give high values
# In short: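 Percent growth inhibition was derived by comparing compound-exposed mutant yeast with vehicle-exposed cultures. The strain carries alterations in DNA damage repair.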
# [4] = NCI Yeast Anticancer Drug Screen. Data for the cln2 rad14 strain (AID 165);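 also: 0% = growth equal to vehicle treated cultures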; conditions: S. cerevisiae cln2 rad14 strain, at 50.0 µM, hits give high values
# In short: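 Yeast carrying cln2 and rad14 alterations (cell cycle control and DNA damage repair) were exposed to compounds. Growth inhibition was measured against vehicle-treated controls.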
# [5] = NCI Yeast Anticancer Drug Screen. Data for the bub3 strain (AID 167); conditions: S. cerevisiae bub3 mutant strain, at 50.0 µM, hits give high values
# In short: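 Part of a panel of yeast mutants defective in DNA damage repair or cell cycle regulation. Each strain is grown with compound, and inhibition is calculated relative to solvent-treated cultures.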
# [6] = NCI Yeast Anticancer Drug Screen. Data for the mlh1 rad18 strain (AID 175); conditions: S. cerevisiae mlh1 rad18 strain growth inhibition; at 50.0 µM; hits give high values
# In short: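 Growth inhibition of the yeast strain was measured after compound exposure and expressed relative to vehicle-treated controls. The strain carries defined defects in DNA damage repair.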
SMILES,growth inhibition [1],growth inhibition [2],growth inhibition [3],growth inhibition [4],growth inhibition [5],growth inhibition [6]
CCN(CC)CCn1c(=O)n(C)c2ccccc21,2.75%,-18.7%,-13.3%,-35%,-1.65%,20.9%
CC(=O)OC(C)(C)/C=C/C(=O)[C@](C)(O)[C@H]1[C@H](O)C[C@@]2(C)[C@@H]3CC=C4[C@@H](C[C@H](O)C(=O)C4(C)C)[C@]3(CO)C(=O)C[C@]12C,21.1%,-12.9%,15.3%,-7.8%,18.6%,18.9%
CC(NC(=O)c1ccccc1)N(C)[N+](=O)[O-] (stereo unspecified),-3.7%,4%,2.5%,-13.4%,5.45%,-5.55%
Oc1ccccc1C1NCCc2[nH]cnc21 (stereo unspecified),39%,11.3%,14.4%,30.8%,4.15%,7.9%
C[N+](C)([O-])CCNC(=O)c1cc(N(CCCl)CCCl)c([N+](=O)[O-])cc1[N+](=O)[O-],-7.55%,-35%,-3.9%,-63.5%,-4.95%,-11.8%
C/C=C/C(=O)O,4.3%,-4.65%,-24.5%,10.2%,-0.05%,-9.75%
CN1CCC[N+](C)=C1c1ccc(N(C)C)cc1,-22.7%,-12.3%,-4.5%,-14.2%,-10.1%,-7.15%
ClCc1nc(-c2ccco2)no1,6.1%,51.2%,20.6%,-42.5%,4.55%,29.9%
S=P(NCc1cccc(CNP(=S)(N2CC2)N2CC2)c1)(N1CC1)N1CC1,24.4%,-0.2%,16.2%,7.8%,-1.6%,9.4%
O=S(=O)(c1ccc(O)cc1)c1ccccc1O,-1.95%,-6.35%,15.2%,3.75%,0.6%,28.9%
O=C(CCCN1CCC2(CC1)C(=O)NCN2c1ccccc1)c1ccccc1,-17.6%,-2.65%,-0.85%,-18.4%,2.35%,-2.15%
S=C(SP(SC(=S)N1CCCCC1)SC(=S)N1CCCCC1)N1CCCCC1,28.9%,-31.9%,47.5%,-10.2%,-2.2%,39.7%
CC1=CC2=C(C)C3(CC3)[C@@](C)(O)C(=O)C2=C1,45.5%,14.3%,55.8%,23.9%,26.9%,-15.2%
CC(=O)Nc1ccc(-c2ccccc2)cc1,39.7%,24.8%,46.6%,17.9%,-0.5%,32.9%
C/C=C1/CN2CCC1CC2C(O)c1ccnc2ccc(OCCO)cc12 (stereo unspecified),-8.4%,-13.2%,-2.35%,-9.35%,-24.6%,24.9%
Cc1cccc(Cl)c1OP(=O)(Oc1c(C)cccc1Cl)Oc1c(C)cccc1Cl,-10.4%,-7.8%,-19.3%,-19.3%,2.25%,-51.4%
Cc1ccc(S(N)(=O)=O)cc1 (tested in a mixture with another compound),14.9%,7.9%,8.8%,10.8%,29.4%,13%
C=CCC1(O)CCC2C3CCC4=CC(=O)CCC4=C3C=CC21CC (stereo unspecified),26.9%,-7.35%,20.4%,19.9%,21.5%,21.6%
CC(N)Cc1c[nH]c2ccccc12 (stereo unspecified),2.9%,-22.2%,1.1%,20.6%,-1.75%,12.8%
CCC1CC[Si](C)(C)CC12C(=O)NC(=O)NC2=O (stereo unspecified),0.85%,-2.25%,11.5%,1.65%,12.9%,-0.55%
BrCC[N+]12CC[N+](CCBr)(CC1)C2 (tested in a mixture with another compound),63.1%,49.5%,81.6% (active),61.5%,78.1% (active),42.4%

SMILES,growth inhibition [1],growth inhibition [2],growth inhibition [3],growth inhibition [4],growth inhibition [5],growth inhibition [6]
Cl.[O-]c1cccc2cccnc12.[O-]c1cccc2cccnc12.[O-]c1cccc2cccnc12.[O-]c1cccc2cccnc12.[Ti+4],89.8% (active),92.8% (active),92.8% (active),91.3% (active),92% (active),84.6% (active)
O=c1c(O)c(-c2ccccc2)oc2ccccc12.[Zr],-22.1%,-6.65%,-7.7%,18.4%,22.4%,-7.75%
O=c1ccc2cc3ccoc3c(O)c2o1,28.6%,0%,25.7%,30.6%,10.8%,18.2%
CC(SC(C)C(=O)N/N=C/c1ccc(N(CCCl)CCCl)cc1)C(=O)N/N=C\c1ccc(N(CCCl)CCCl)cc1 (stereo unspecified),-0.45%,-0.55%,-6.05%,-10.7%,5.05%,26.1%
O=[N+]([O-])c1cc(S(=O)(=O)F)cc(Cl)c1S,98.9% (active),99% (active),98.8% (active),90.5% (active),98.8% (active),98.8% (active)
CC(=O)Nc1cc(Cl)c([N+](=O)[O-])cc1C,-14.9%,-4.15%,-12.4%,-79.1%,0.75%,11.6%
CC(=O)C(C(C)=O)C(C)=O.[Cr],4.85%,-15.1%,-3.6%,11.1%,-16.1%,6.45%
CC(=O)N1CN2CN(C1)CN(C(C)=O)C2,0.3%,-8.95%,-5.3%,-26.6%,-9.05%,-5.85%
CCCCC[CH2][Sn](=[O])[CH2]CCCCC,8.25%,3.35%,-9.4%,-24.6%,6.8%,-11.4%
O=C1C(F)=C(F)C(=O)C(F)=C1F,16.2%,-4.75%,8.35%,-2.85%,21.5%,-1.7%
Cc1cc(CCl)cc(=O)[nH]1,-9.75%,-0.7%,-7.55%,-8.9%,-20.6%,12.2%
C=CCNC(=S)/N=C/c1c(O)[nH]c(=O)[nH]c1=O,-64.8%,-50.4%,-44.9%,-47%,-15.8%,-44.1%
Nc1ccc(CCC(=O)Nc2ccc(S(=O)(=O)F)cc2)c(Cl)c1,82.9% (active),84% (active),85.3% (active),92% (active),92% (active),96.5% (active)
Cc1ncc(CNC(=O)N(CCCl)N=O)c(N)n1,0.45%,-6.8%,6.3%,-10.2%,-4.2%,32.1%
c1ccc2c(C3NCCc4[nH]cnc43)cccc2c1 (stereo unspecified),3.7%,1.85%,-9.45%,-18.3%,-32%,4.65%
O=C(Nc1ncn[nH]1)C(Cl)(Cl)Cl,-4.1%,-15.9%,-7.15%,-53%,-2%,-7.25%
C=CC(Cl)OC(=O)C(C)O (stereo unspecified),16.5%,20.2%,15.2%,11.3%,1.55%,6.4%
O=C(NC(c1ccccc1)(c1ccccc1)c1ccccc1)N(CCCl)CCCl,5.95%,20.7%,12.9%,5.3%,39.5%,-7.5%
CCOP(=O)(CC#N)OCC,-6.85%,-11.7%,-7.05%,-6.4%,2.7%,0%
COc1ccc(C(O)(C(=O)O)c2ccc(OC)c(OC)c2)cc1OC,5.6%,-1.25%,-1.7%,-13.9%,8%,0.2%
